Measured values reported in PubChem BioAssay (EPA / NIEHS).
Records with an inconclusive call do not appear. The source made the active and inactive calls. The calls were made as follows, unless noted: active = hit-call score of the fitted dose curve at least 0.9, where 1 is the maximum; inactive = score below 0.9.

Assays:
[1] = BSK_3C_uPAR: BioMAP Diversity Plus: 3C Assay for Urokinase-type plasminogen activator receptor (uPAR) Biomarker Activity (AID 2282998); conditions: BioMAP 3C HUVEC, uPAR biomarker ELISA; actives raise or lower the signal
Outline: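 Values derive from bidirectional curve fitting relative to DMSO, which served as baseline of activity. uPAR was measured by ELISA in human umbilical vein endothelial primary cultures 24 h after compound addition.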

[2] = BSK_3C_VCAM1: BioMAP Diversity Plus: 3C Assay for Vascular cell adhesion molecule 1 (VCAM1) Biomarker Activity (AID 2282999); conditions: BioMAP 3C HUVEC, VCAM1 ELISA, cytokine-stimulated; actives raise or lower the signal
Outline: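 Endothelial cells from human umbilical vein are treated with test chemical. At 24 h, VCAM-1 is measured by ELISA, and responses in either direction are fitted relative to DMSO.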

[3] = BSK_4H_Eotaxin3: BioMAP Diversity Plus: 4H Assay for Eotaxin 3 Biomarker Activity (AID 2283000); conditions: primary human endothelial cells (HUVEC); actives raise or lower the signal;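 also: CCL26 protein level quantified by ELISA in parallel with SRB cytotoxicity check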
Outline: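 HUVEC, 24 h post-dose, ELISA for Eotaxin-3/CCL26. Gain or loss of signal fitted bidirectionally vs DMSO baseline.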

[4] = read-out: Intercellular Adhesion Molecule 1 (ICAM1), ICAM1 (gene 3383); assay: BSK_3C_ICAM1: BioMAP Diversity Plus: 3C Assay for Intercellular Adhesion Molecule 1 (ICAM1) Biomarker Activity (AID 2283003); conditions: primary human endothelial cells (HUVEC); actives raise or lower the signal
Outline: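 Primary human umbilical vein endothelial cells in the BioMAP 3C system were exposed to chemicals for 24 h, then ICAM-1 was quantified by ELISA. Activity was fitted bidirectionally against the DMSO negative control baseline.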

[5] = molecular target: human Retinoic Acid Receptor beta (RARb), RARB (gene 5915) (UniProt P10826); assay: ATG_RARb_TRANS: Attagene TRANS-FACTORIAL HepG2 Assay for human Retinoic Acid Receptor beta (AID 2283004; active = hit-call score of the fitted dose curve at least 0.9, where 1 is the maximum)
Sequence of human Retinoic Acid Receptor beta (RARb), RARB (gene 5915) (P10826 whole entry, looked up, the tested form may be a part): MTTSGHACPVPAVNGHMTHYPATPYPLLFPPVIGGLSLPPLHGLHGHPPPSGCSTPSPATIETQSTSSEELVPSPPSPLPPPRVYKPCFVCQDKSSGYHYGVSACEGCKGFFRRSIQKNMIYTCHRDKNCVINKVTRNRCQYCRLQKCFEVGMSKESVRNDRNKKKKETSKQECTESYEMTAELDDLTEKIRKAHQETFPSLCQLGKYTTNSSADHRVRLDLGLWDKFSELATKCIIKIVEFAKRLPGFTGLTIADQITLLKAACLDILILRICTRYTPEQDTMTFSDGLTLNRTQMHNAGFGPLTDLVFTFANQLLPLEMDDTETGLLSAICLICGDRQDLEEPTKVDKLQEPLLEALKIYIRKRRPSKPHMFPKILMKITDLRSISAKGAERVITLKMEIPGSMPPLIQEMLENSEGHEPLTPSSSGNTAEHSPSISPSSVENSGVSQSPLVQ
Outline: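 HepG2 cells transiently transfected with multiplexed GAL4-UAS reporter units expressing chimeric NR–Gal4 fusions; 24 h compound exposure. Reporter mRNA quantified by RT-PCR, 6-FAM labelling, HpaI digestion and capillary electrophoresis; gain-of-signal fitted against DMSO baseline.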

[6] = molecular target: Retinoic acid receptor alpha (Homo sapiens) (UniProt P10276); assay: ATG_RARa_TRANS: Attagene TRANS-FACTORIAL HepG2 Assay for human Retinoic Acid Receptor alpha (RARa) (AID 2283005; active = hit-call score of the fitted dose curve at least 0.9, where 1 is the maximum;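 as to AC50: potency for increased reporter signal meaning RARa activation over DMSO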)
Sequence of Retinoic acid receptor alpha (Homo sapiens) (P10276 whole entry, looked up, the tested form may be a part): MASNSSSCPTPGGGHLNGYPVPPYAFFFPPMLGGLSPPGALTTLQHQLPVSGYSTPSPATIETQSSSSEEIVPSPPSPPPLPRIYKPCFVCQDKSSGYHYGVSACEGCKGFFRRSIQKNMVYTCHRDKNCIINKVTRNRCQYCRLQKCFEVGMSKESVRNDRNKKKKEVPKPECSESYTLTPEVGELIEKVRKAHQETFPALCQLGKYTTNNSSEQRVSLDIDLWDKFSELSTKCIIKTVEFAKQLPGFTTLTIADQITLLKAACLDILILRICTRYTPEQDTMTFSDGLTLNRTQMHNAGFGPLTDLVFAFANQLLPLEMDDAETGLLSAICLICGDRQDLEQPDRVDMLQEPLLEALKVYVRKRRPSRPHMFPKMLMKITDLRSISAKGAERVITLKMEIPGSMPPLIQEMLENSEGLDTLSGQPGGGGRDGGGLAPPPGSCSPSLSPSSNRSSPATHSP
Outline: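 Reporter transcripts, measured by RT-PCR with fluorescent labeling and capillary electrophoresis after 24 h dosing, reflect activity of an exogenous human RARa–GAL4 fusion in transiently transfected HepG2. Fitted for increase relative to DMSO.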

[7] = BSK_3C_Proliferation: Cell Proliferation Assessment in the BioMAP Diversity Plus: 3C Assay (AID 2283006); conditions: primary human endothelial cells (HUVEC);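 as to AC50: potency may reflect either rise or fall in cell number versus DMSO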
Outline: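 Human umbilical vein endothelial cells were grown sub-confluent and exposed to chemical for 48 h, then fixed with 10% TCA and stained with 0.1% sulforhodamine B; absorbance at 560 nm gave relative cell number, fitted bidirectionally against DMSO baseline.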

[8] = molecular target: Peroxisome proliferator-activated receptor gamma (Homo sapiens) (UniProt P37231); assay: ATG_PPARg_TRANS: Attagene TRANS-FACTORIAL HepG2 Assay for human Peroxisome Proliferator-activated Receptor-gamma (PPARg) (AID 2283007; active = hit-call score of the fitted dose curve at least 0.9, where 1 is the maximum)
Sequence of Peroxisome proliferator-activated receptor gamma (Homo sapiens) (P37231 whole entry, looked up, the tested form may be a part): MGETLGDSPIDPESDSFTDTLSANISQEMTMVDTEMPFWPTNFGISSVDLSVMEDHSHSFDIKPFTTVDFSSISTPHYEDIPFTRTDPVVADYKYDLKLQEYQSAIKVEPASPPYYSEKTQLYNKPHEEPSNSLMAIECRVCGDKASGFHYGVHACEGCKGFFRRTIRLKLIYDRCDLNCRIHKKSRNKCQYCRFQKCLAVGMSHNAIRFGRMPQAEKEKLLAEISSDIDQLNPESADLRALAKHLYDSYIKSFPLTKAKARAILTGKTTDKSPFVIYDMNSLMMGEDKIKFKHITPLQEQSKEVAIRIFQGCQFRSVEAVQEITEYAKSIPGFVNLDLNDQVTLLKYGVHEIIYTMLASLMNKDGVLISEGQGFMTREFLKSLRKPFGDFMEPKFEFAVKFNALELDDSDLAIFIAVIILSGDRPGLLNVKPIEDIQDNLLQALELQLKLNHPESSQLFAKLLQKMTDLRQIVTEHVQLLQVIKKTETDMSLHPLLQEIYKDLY
Outline: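 HepG2 cells transiently transfected with multiplexed GAL4-UAS reporter units and exogenous chimeric NR-Gal4 proteins; reporter mRNA quantified after 24 h compound exposure by RT-PCR, fluorescent labelling, HpaI digestion and capillary electrophoresis; gain-of-signal fitted versus DMSO baseline.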

[9] = molecular target: Nuclear receptor subfamily 1 group I member 2 (Homo sapiens) (UniProt O75469); assay: ATG_PXR_TRANS: Attagene TRANS-FACTORIAL HepG2 Assay for human Pregnane X Receptor (PXR) (AID 2283008; active = hit-call score of the fitted dose curve at least 0.9, where 1 is the maximum)
Sequence of Nuclear receptor subfamily 1 group I member 2 (Homo sapiens) (O75469 whole entry, looked up, the tested form may be a part): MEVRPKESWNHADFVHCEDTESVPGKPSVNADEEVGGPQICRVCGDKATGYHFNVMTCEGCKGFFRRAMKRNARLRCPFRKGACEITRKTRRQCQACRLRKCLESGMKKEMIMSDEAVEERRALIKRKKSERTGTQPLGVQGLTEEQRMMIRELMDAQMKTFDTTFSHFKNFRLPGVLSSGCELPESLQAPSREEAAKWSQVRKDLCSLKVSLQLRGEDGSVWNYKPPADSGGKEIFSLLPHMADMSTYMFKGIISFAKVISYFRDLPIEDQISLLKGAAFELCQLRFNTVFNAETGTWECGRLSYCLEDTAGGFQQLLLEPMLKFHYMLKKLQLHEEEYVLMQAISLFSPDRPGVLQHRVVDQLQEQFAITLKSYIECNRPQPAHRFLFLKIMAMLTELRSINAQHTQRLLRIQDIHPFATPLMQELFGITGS
Outline: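 HepG2 cells transiently transfected with multiple reporter units, here a PXR-GAL4 chimera driving a GAL4-UAS reporter; 24 h compound exposure. Reporter mRNA measured by RT-PCR, FAM labelling and capillary electrophoresis; gain of signal fitted against DMSO baseline.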

[10] = molecular target: human Retinoic Acid Receptor gamma (RARg), RARG (gene 5916) (UniProt P13631); assay: ATG_RARg_TRANS: Attagene TRANS-FACTORIAL HepG2 Assay for human Retinoic Acid Receptor gamma (RARg) (AID 2283009; active = hit-call score of the fitted dose curve at least 0.9, where 1 is the maximum)
Sequence of human Retinoic Acid Receptor gamma (RARg), RARG (gene 5916) (P13631 whole entry, looked up, the tested form may be a part): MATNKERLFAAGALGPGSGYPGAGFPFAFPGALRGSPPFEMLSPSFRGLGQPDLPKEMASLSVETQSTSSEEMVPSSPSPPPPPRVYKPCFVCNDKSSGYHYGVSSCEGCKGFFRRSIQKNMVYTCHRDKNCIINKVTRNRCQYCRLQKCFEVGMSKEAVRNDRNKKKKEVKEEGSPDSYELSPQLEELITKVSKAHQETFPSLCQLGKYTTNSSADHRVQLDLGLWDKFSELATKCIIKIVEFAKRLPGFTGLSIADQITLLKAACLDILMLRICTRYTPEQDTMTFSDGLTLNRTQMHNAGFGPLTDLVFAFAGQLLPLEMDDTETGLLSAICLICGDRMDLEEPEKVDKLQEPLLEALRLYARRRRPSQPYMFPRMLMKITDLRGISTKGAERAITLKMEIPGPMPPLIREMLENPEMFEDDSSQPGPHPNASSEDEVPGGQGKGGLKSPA
Outline: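 HepG2 cells transiently transfected with multiplexed reporter units expressing chimeric RARg-GAL4 and GAL4-UAS-driven reporters; 24 h compound exposure. Reporter mRNA quantified by RT-PCR with fluorescent labelling and capillary electrophoresis; gain-of-signal fitted relative to DMSO baseline.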

[11] = molecular target: human RAR-related Orphan Receptor beta (RORb), RORB (gene 6096) (UniProt Q92753); assay: ATG_RORb_TRANS: Attagene TRANS-FACTORIAL HepG2 Assay for human RAR-related Orphan Receptor beta (RORb) (AID 2283010; active = hit-call score of the fitted dose curve at least 0.9, where 1 is the maximum)
Sequence of human RAR-related Orphan Receptor beta (RORb), RORB (gene 6096) (Q92753 whole entry, looked up, the tested form may be a part): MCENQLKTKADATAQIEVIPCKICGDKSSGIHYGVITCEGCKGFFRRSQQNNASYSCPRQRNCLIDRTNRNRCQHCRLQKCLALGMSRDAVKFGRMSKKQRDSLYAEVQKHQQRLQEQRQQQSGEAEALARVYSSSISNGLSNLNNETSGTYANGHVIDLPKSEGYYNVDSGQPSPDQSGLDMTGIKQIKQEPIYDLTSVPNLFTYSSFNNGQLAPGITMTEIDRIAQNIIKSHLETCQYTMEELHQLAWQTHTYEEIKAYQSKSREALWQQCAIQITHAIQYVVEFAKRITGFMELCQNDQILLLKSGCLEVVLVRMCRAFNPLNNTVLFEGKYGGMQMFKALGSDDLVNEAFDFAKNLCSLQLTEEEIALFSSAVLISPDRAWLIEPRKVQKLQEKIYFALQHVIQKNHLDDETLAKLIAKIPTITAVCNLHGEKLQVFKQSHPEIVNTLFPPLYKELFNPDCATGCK
Outline: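 HepG2 cells were transiently transfected with multiplexed GAL4-UAS reporter units expressing chimeric nuclear receptor–GAL4 proteins, then dosed for 24 h. Reporter mRNA was quantified by RT-PCR with fluorescent labelling and capillary electrophoresis; gain of signal was fitted relative to DMSO.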

[12] = molecular target: Retinoic acid receptor RXR-alpha (Homo sapiens) (UniProt P19793); assay: ATG_RXRa_TRANS: Attagene TRANS-FACTORIAL HepG2 Assay for human Retinoid X Receptor alpha (RXRa) (AID 2283012; active = hit-call score of the fitted dose curve at least 0.9, where 1 is the maximum)
Sequence of Retinoic acid receptor RXR-alpha (Homo sapiens) (P19793 whole entry, looked up, the tested form may be a part): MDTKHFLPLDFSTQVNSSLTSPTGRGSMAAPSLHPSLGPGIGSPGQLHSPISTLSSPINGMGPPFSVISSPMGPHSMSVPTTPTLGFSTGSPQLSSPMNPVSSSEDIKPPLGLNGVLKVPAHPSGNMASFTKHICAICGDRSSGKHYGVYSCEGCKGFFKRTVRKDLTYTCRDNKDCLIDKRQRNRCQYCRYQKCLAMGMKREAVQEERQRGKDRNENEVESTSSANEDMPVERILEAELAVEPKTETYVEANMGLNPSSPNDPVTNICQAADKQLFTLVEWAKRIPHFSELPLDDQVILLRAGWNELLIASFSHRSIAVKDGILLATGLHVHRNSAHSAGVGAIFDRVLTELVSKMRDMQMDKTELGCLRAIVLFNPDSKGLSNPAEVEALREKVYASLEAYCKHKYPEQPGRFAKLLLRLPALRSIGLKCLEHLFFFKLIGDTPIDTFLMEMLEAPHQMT
Outline: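 HepG2 cells transiently transfected with multiplexed GAL4-UAS reporter units and chimeric NR-GAL4 fusions, dosed 24 h. Reporter mRNA measured by RT-PCR, FAM labelling, HpaI digestion and capillary electrophoresis; gain-of-signal fitted relative to DMSO baseline.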

[13] = read-out: E-selectin (Homo sapiens) (UniProt P16581); assay: BSK_3C_Eselectin: BioMAP Diversity Plus: 3C Assay for Eselectin Biomarker Activity (AID 2283015); conditions: primary human endothelial cells (HUVEC); actives raise or lower the signal;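 as to outcome: cell surface E-selectin protein quantified by ELISA 24 h after dosing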
Outline: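 Primary human umbilical vein endothelial cells (3C system) were dosed with chemical and cell-surface E-selectin measured by ELISA 24 h later. Bidirectional curve fitting used DMSO as negative control and baseline.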

[14] = read-out: Interleukin-1 alpha (IL1a), IL1A (gene 3552); assay: BSK_BE3C_IL1a: BioMAP Diversity Plus: BE3C Assay for Interleukin-1 alpha (IL1a) Biomarker Activity (AID 2283016); conditions: primary human bronchial epithelial cells; actives raise or lower the signal
Outline: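 Human primary bronchial epithelial cells (BE3C system) were dosed with compound and IL-1a measured by ELISA 24 h later. Activity was fitted bidirectionally against DMSO baseline; cytotoxicity was tracked in parallel cultures by SRB total-protein staining.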

[15] = read-out: Monocyte Chemoattractant Protein-1 (MCP1), CCL2 (gene 6347); assay: BSK_3C_MCP1: BioMAP Diversity Plus: 3C Assay for Monocyte Chemoattractant Protein-1 (MCP1) Biomarker Activity (AID 2283017); conditions: primary human endothelial cells (HUVEC); actives raise or lower the signal
Outline: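 Primary human umbilical vein endothelial cells (3C system) were exposed to test chemical for 24 h, after which MCP-1 was quantified by ELISA. Activity was fitted bidirectionally against DMSO as negative control and baseline.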

[16] = read-out: Monocyte Chemoattractant Protein-1 (MCP1), CCL2 (gene 6347); assay: BSK_4H_MCP1: BioMAP Diversity Plus: 4H Assay for Monocyte Chemoattractant Protein-1 (MCP1) Biomarker Activity (AID 2283018); conditions: primary human endothelial cells (HUVEC); actives raise or lower the signal
Outline: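 Human umbilical vein endothelial cells (4H system) dosed with chemical; MCP-1 measured by ELISA 24 h after dosing. Bidirectional curve fitting against DMSO negative control as baseline; parallel SRB total-protein staining tracks overt cytotoxicity.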

[17] = molecular target: human Thyroid Receptor alpha (THRa1), THRA (gene 7067) (UniProt P10827); assay: ATG_THRa1_TRANS: Attagene TRANS-FACTORIAL HepG2 Assay for human Thyroid Receptor alpha (THRa1) (AID 2283014; active = hit-call score of the fitted dose curve at least 0.9, where 1 is the maximum)
Sequence of human Thyroid Receptor alpha (THRa1), THRA (gene 7067) (P10827 whole entry, looked up, the tested form may be a part): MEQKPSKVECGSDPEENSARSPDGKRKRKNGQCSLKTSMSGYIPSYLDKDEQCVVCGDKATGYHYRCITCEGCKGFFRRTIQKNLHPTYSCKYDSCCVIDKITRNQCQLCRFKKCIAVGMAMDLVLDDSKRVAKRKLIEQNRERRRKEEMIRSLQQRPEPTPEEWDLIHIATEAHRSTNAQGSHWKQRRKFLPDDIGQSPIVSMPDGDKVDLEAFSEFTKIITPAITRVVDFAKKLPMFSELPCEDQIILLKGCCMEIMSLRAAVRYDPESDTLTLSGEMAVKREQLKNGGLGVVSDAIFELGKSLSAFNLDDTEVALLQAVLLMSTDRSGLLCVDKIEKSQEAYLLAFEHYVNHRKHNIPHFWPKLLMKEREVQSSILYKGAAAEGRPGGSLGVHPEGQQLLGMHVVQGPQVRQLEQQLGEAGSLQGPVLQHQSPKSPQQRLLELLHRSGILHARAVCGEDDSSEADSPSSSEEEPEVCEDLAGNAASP
Outline: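 HepG2 cells transiently transfected with multiplexed GAL4-UAS reporter units for exogenous chimeric THRa1-Gal4; reporter mRNA measured 24 h after dosing by RT-PCR, 6-FAM labelling, HpaI digestion and capillary electrophoresis. Gain-of-signal fitted versus DMSO baseline.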

[18] = molecular target: human RAR-related Orphan Receptor gamma (RORg), RORC (gene 6097) (UniProt P51449); assay: ATG_RORg_TRANS: Attagene TRANS-FACTORIAL HepG2 Assay for human RAR-related Orphan Receptor gamma (RORg) (AID 2283011; active = hit-call score of the fitted dose curve at least 0.9, where 1 is the maximum)
Outline: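 Readout: reporter transcript induction (RT-PCR, fluorescent primer extension, capillary electrophoresis) after 24 h compound exposure of transiently transfected HepG2 cells carrying a RORg-Gal4 chimera and GAL4-UAS reporters; DMSO served as baseline, with increasing signal fitted.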

[19] = molecular target: human Retinoid X Receptor beta (RXRb), RXRB (gene 6257) (UniProt P28702); assay: ATG_RXRb_TRANS: Attagene TRANS-FACTORIAL HepG2 Assay for human Retinoid X Receptor beta (RXRb) (AID 2283013; active = hit-call score of the fitted dose curve at least 0.9, where 1 is the maximum)
Sequence of human Retinoid X Receptor beta (RXRb), RXRB (gene 6257) (P28702 whole entry, looked up, the tested form may be a part): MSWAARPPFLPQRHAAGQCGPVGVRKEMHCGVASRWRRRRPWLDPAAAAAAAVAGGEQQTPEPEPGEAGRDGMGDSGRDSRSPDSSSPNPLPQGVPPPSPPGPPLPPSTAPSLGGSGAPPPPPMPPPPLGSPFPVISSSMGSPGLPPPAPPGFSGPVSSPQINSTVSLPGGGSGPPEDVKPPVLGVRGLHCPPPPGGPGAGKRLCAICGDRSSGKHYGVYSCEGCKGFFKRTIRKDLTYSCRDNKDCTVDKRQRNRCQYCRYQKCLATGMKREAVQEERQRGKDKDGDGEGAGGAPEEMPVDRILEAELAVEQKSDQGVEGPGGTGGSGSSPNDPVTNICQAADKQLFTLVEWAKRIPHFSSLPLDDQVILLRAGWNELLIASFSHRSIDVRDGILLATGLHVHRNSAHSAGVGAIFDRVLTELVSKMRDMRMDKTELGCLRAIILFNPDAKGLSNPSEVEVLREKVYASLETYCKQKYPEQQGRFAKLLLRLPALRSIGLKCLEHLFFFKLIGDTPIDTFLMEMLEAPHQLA
Outline: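 HepG2 cells transiently transfected with multiplexed reporter units driven by GAL4-UAS and exogenous chimeric NR-Gal4 proteins; treated 24 h. Reporter mRNA measured by RT-PCR, 6-FAM labelling and capillary electrophoresis; gain-of-signal fitted versus DMSO baseline.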

Sequence of E-selectin (Homo sapiens) (P16581 whole entry, looked up): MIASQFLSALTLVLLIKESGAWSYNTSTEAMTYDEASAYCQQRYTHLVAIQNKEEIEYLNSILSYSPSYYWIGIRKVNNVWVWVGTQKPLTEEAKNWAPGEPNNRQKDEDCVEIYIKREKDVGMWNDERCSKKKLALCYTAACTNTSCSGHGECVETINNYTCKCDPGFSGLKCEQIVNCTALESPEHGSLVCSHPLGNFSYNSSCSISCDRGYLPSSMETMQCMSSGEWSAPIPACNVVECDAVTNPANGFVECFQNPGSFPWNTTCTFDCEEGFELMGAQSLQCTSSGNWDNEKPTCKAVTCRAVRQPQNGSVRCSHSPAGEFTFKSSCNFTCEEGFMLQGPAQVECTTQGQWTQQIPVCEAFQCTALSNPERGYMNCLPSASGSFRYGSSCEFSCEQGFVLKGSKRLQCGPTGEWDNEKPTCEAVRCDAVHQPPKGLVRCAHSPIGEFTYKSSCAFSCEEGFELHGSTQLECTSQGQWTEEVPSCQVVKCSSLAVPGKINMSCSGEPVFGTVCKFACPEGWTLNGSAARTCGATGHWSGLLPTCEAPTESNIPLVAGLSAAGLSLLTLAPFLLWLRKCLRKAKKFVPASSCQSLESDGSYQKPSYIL

Question: What does the source list for CCCC(=NOCC)C1=C(O)CC(CC(C)SCC)CC1=O (configuration not stated)?
Answer: outcome [1]: inactive; outcome [2]: inactive; outcome [3]: inactive; outcome [4]: inactive; outcome [5]: inactive; outcome [6]: inactive; outcome [7]: inactive; outcome [8]: inactive; outcome [9]: inactive; outcome [10]: inactive; outcome [11]: inactive; outcome [12]: inactive; outcome [13]: inactive; outcome [14]: inactive; outcome [15]: inactive; outcome [16]: inactive

Question: With COC(=O)NC(=S)Nc1ccccc1NC(=S)NC(=O)OC as the compound, how does the outcome [1] read?
Answer: inactive

Question: What about the outcome [2] of the same compound?
Answer: inactive

Question: What about the outcome [3] of the same compound?
Answer: inactive

Question: And the outcome [4]?
Answer: inactive

Question: And the outcome [7]?
Answer: inactive

Question: What about the outcome [8] of the same compound?
Answer: inactive

Question: What about the outcome [9] of the same compound?
Answer: inactive

Question: And the outcome [11]?
Answer: inactive

Question: And the outcome [12]?
Answer: inactive

Question: And the outcome [17]?
Answer: inactive

Question: What about the AC50 [13] of the same compound?
Answer: 5.15 µM (active)

Question: And the outcome [14]?
Answer: inactive

Question: And the outcome [15]?
Answer: inactive

Question: What about the AC50 [16] of the same compound?
Answer: 5.32 µM (active)

Question: What does the source list for CNC(=O)N(C)c1nnc(C(C)(C)C)s1?
Answer: outcome [1]: inactive; outcome [2]: inactive; outcome [3]: inactive; outcome [4]: inactive; outcome [5]: inactive; outcome [6]: inactive; outcome [7]: inactive; outcome [8]: inactive; outcome [9]: inactive; outcome [18]: inactive; outcome [12]: inactive; outcome [13]: inactive; outcome [14]: inactive; outcome [15]: inactive; outcome [16]: inactive

Question: What does the source list for CC1(C)C(C(=O)OC(C#N)c2cccc(Oc3ccccc3)c2)C1(C)C (configuration not stated)?
Answer: outcome [1]: inactive; outcome [2]: inactive; outcome [3]: inactive; outcome [4]: inactive; outcome [5]: inactive; AC50 [6]: 13.7 µM (active); AC50 [7]: 7.92 µM (active); AC50 [8]: 16.9 µM (active); AC50 [9]: 9.21 µM (active); outcome [10]: inactive; outcome [19]: inactive; outcome [17]: inactive; outcome [13]: inactive; outcome [14]: inactive; outcome [16]: inactive

Question: What does the source list for Nc1c(Cl)c(F)nc(OCC(=O)O)c1Cl?
Answer: outcome [1]: inactive; outcome [2]: inactive; outcome [3]: inactive; outcome [4]: inactive; outcome [5]: inactive; outcome [6]: inactive; outcome [7]: inactive; outcome [8]: inactive; outcome [9]: inactive; outcome [10]: inactive; outcome [11]: inactive; outcome [12]: inactive; outcome [19]: inactive; outcome [13]: inactive; outcome [14]: inactive; outcome [15]: inactive; outcome [16]: inactive
